# Source: PubChem BioAssay (NCATS)
# Records with an inconclusive call do not appear. Values without a mark were called inactive. Calls come from the whole dose curve; as a rule, active = well fitted inhibition curve with a large enough effect; inconclusive = small, poorly fitted or top-dose-only effect; inactive = flat fitted curve, though single readings scatter.
# Biological target: Calcium and integrin-binding protein 1 (Homo sapiens) (UniProt Q99828)
# Assay: Primary qHTS for Identification of Calcium Integrin Binding Protein 1 (CIB1) Competitor (AID 1508620);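 note: GST tagged CIB1 binding a fluorescein labelled alphaIIb integrin peptide tracer; top concentration of the series differs between compounds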
# Conditions: CIB1-GST / FITC-alphaIIb peptide fluorescence polarization; series mostly up to 114 µM; activity change, negative = inhibition: at the top concentration
# How it was run: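 CIB1-GST (1 uM final) and compound incubated 15 min at room temperature before adding FITC-alphaIIb peptide tracer (100 nM final). Competition for binding read by fluorescence polarization (ex 480, em 540) after another 15 min at room temperature.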
# % is set by controls: 0 for no effect and ±100 for the full control effect.
# Calcium and integrin-binding protein 1 (Homo sapiens), sequence (Q99828 whole entry, looked up): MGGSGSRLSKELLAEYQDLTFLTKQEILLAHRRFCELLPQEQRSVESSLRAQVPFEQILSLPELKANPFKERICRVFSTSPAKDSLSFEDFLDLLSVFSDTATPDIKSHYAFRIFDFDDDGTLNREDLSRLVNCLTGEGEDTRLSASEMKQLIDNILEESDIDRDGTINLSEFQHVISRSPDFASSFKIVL
row,Structure (SMILES),"activity change, negative = inhibition [%]"
1,NC(=O)C1CCN(c2nc(-c3ccc(OC(F)(F)F)cc3)cs2)CC1,2.75
2,NNC(=O)C(C(=O)OCc1ccccc1)c1ccccc1 (centres undefined),-5.23
3,N#Cc1nc(Nc2ccc(C(F)(F)F)cc2)nc(NC2CCCC2)n1,-0.681
4,COc1cccc(NC(=S)N2CCN(c3cccc(C(F)(F)F)n3)CC2)n1,3.17
5,Cc1cc(C)nc(NC(=S)N2CCN(c3nccc4ccccc34)CC2)c1,-7.65
6,CC(C)Oc1ccc(-c2ccc(=O)n(CC(=O)NCCc3ccccc3)n2)cc1,-5.21
7,COc1ccc2ncnc(NCc3cccs3)c2c1-c1ccc2c(c1)OCO2,-4.45
8,CCOC(=O)c1ccoc1-c1ccc2ncnc(N(C)Cc3sccc3C)c2c1,2.54
9,c1cncc(CNc2ncnc3ccc(-c4ccco4)cc23)c1,-12.9
10,O=[N+]([O-])c1cccc(S(=O)(=O)N2CCN(S(=O)(=O)c3ccc4c(c3)OCCO4)CC2)c1,-4.4
11,Cc1cc2c(s1)c1cnn(Cc3ccc(Cl)cc3)c(=O)c1n2C,38.3
12,NC(=O)c1ccccc1C[C@H](C(=O)O)N1C(=O)c2ccc(C(=O)O)cc2C1=O,0.11
13,O=C(O)c1ccc(-n2cccc2/C=C2\SC(=O)N(Cc3ccc(Cl)cc3)C2=O)cc1,6.26
14,O=S(=O)(c1ccc2c(c1)OCCO2)N1CCN(S(=O)(=O)c2c(F)cccc2F)CC1,-4.79
15,Cc1ccc(C)c(SC2CS(=O)(=O)c3ccccc32)c1 (centres undefined),1.28
16,FC(F)(F)c1ccccc1-c1nc(NCc2ccc(-c3ccc4c(c3)OCO4)cc2)c2ccccc2n1,0.658
17,Cn1nnnc1Sc1ncnc2scc(-c3ccccc3Br)c12,2.41
18,O=C(Nc1ccc(-c2nc3ccccc3[nH]2)cc1)c1ccc2n[nH]nc2c1,4.23
19,O=C(Nc1cc(C(F)(F)F)ccc1Cl)C(O)Cc1ccccc1 (centres undefined),0.177
20,Cc1ccc(OCCn2c(CCNC(=O)c3ccccc3F)nc3ccccc32)cc1,5.6

row,Structure (SMILES),"activity change, negative = inhibition [%]"
1,CCC(=O)NC(C)c1cc(Cl)c2ccccc2c1O (centres undefined),-1.79
2,Cn1cc2ccc(-c3ccc4ncnc(NCc5cccs5)c4c3)cc2n1,2.8
3,N#CN1CCC(N[S+](=O)([O-])c2cccc(F)c2)CC1,3.12
4,Cn1c2ccsc2c2cnn(Cc3ccc(F)cc3)c(=O)c21,0.241
5,CC(Nc1ncnc2ccc(-c3ccc4c(c3)OCO4)cc12)c1ccco1 (centres undefined),-0.794
6,Cc1cc2c(s1)c1cnn(Cc3ccc(F)cc3)c(=O)c1n2C,5.77
7,Cc1cnc(-c2ccccc2C(C)C)nc1N(C)Cc1ccc(-c2cccnc2)cc1,-0.685
8,CS(=O)(=O)/C=C/c1nc(Nc2cc(F)cc(F)c2)c2ncn(CC(F)F)c2n1,9.77
9,Cc1cc(C)nc(NC(=S)N2CCN(c3ncccn3)CC2)c1,-0.681
10,O=C1NC(=O)/C(=C/c2cccn2-c2ccc(P(O)O)cc2)N1,-2.2
11,O=C1CCCC2=C1C(c1ccc(Cl)cc1)N=C(Nc1nc3ccccc3o1)N2 (centres undefined),5.04
12,O=C(Nc1ncc(Cc2ccc(C(F)(F)F)cc2)s1)c1ccc(-c2ccc([N+](=O)[O-])cc2)o1,-6.22
13,Cc1cnc(-c2ccccc2C(C)C)nc1NCc1cccnc1,3.45
14,Fc1cc(Nc2nc(-c3ccncc3)nc3ccccc23)ccc1OCC(F)(F)F,2.76
15,c1coc(CNc2nc(-c3cccs3)nc3ccccc23)c1,0.931
16,O=S(=O)(c1ccc2c(c1)OCCO2)N1CCN(S(=O)(=O)c2ccc(Br)cc2F)CC1,-1.54
17,CCOc1ccc(CCNC(=O)c2cc3sccc3[nH]2)cc1OCC,1.24
18,Cn1nnnc1Sc1ncnc2scc(-c3cccc([N+](=O)[O-])c3)c12,-17.8
19,COc1cccc(Cn2ncc3c4sc(B(O)O)cc4n(C)c3c2=O)c1,-10.8
